Inconclusive results are not listed. Calls of active or inactive are those of the source. The calls were made as follows, unless noted: active = hit-call score of the fitted dose curve at least 0.9, where 1 is the maximum; inactive = score below 0.9.
Columns and labels:
[1] = read-out: Monocyte Chemoattractant Protein-1 (MCP1), CCL2 (gene 6347); experiment: BSK_SAg_MCP1: BioMAP Diversity Plus: SAg Assay for Monocyte Chemoattractant Protein-1 (MCP1) Biomarker Activity (AID 2283090); details: primary human HUVEC with PBMC; actives raise or lower the signal
Summary of the method: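 Values derive from bidirectional fitting of ELISA-measured MCP1 against DMSO controls. Readings were taken 24 h after dosing human vascular endothelial cells co-cultured with peripheral blood mononuclear cells under superantigen stimulation.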

[2] = read-out: E-selectin (Homo sapiens) (UniProt P16581); experiment: BSK_SAg_Eselectin: BioMAP Diversity Plus: SAg Assay for Eselectin Biomarker Activity (AID 2283091); details: primary human HUVEC with PBMC; actives raise or lower the signal
Summary of the method: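 HUVEC co-cultured with PBMC, compound dosed then read at 24 h; E-selectin measured by ELISA. Activity fitted bidirectionally against DMSO as negative control and baseline.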

[3] = read-out: Monokine induced gamma interferon (MIG), CXCL9 (gene 4283); experiment: BSK_SAg_MIG: BioMAP Diversity Plus: SAg Assay for Monokine induced gamma interferon (MIG) Biomarker Activity (AID 2283092); details: primary human HUVEC with PBMC; actives raise or lower the signal
Summary of the method: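 ELISA readout of MIG/CXCL9; primary human umbilical vein endothelial cells co-cultured with peripheral blood mononuclear cells; 24 h post-dose; gain/loss fit vs DMSO baseline.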

[4] = BSK_SAg_PBMCCytotoxicity: PBMC Cytotoxicity Assessment in the BioMAP Diversity Plus: SAg Assay (AID 2283093); details: primary human HUVEC with PBMC;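 also: fitted both ways against DMSO so a hit may be loss or gain of signal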;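 as to AC50: PBMC superantigen activated with SEB plus TSST-1 one hour after compound addition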
Summary of the method: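 PBMC viability by Alamar Blue reduction, fluorescence read at 546/580 nm after 6 h dye exposure. Cells were dosed 1 h before SEB plus TSST-1 activation (20 ng/mL final each), then held 90 h; endothelial/PBMC human co-culture.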

[5] = read-out: Interleukin-8 (IL8), CXCL8 (gene 3576); experiment: BSK_SAg_IL8: BioMAP Diversity Plus: SAg Assay for Interleukin-8 (IL8) Biomarker Activity (AID 2283094); details: primary human HUVEC with PBMC; actives raise or lower the signal
Summary of the method: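 Chemicals were dosed onto a human endothelial–PBMC co-culture, and IL-8 was quantified by ELISA after 24 h. Both increases and decreases were fitted relative to DMSO.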

[6] = BSK_SAg_Proliferation: Cell Proliferation Assessment in the BioMAP Diversity Plus: SAg Assay (AID 2283095); details: primary human HUVEC with PBMC;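 also: relative cell number as total protein by SRB absorbance in sub-confluent culture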
Summary of the method: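 Absorbance of sulforhodamine B at 560 nm reports total protein in a human vascular endothelial/PBMC co-culture after 96 h chemical exposure. Gain or loss of signal is fitted in both directions against DMSO.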

[7] = BSK_SAg_SRB: Viability Assessment in the BioMAP Diversity Plus: SAg Assay (AID 2283096); details: primary human HUVEC with PBMC;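 also: cells read one day after compound addition; hits may be either gain or loss of signal compared with DMSO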
Summary of the method: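 Compounds were added to a human vascular co-culture of umbilical vein endothelium and PBMC. After 24 h, parallel cultures were fixed with 10% TCA, stained with 0.1% sulforhodamine B and read at 560 nm. Gain or loss of signal was fitted relative to DMSO.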

[8] = molecular target: human CYP1A1, CYP1A1 (gene 1543) (UniProt P04798); experiment: NVS_ADME_hCYP1A1: NovaScreen (NVS) CYP450-related Enzyme Activity (ADME) Assay for human CYP1A1 (AID 2283100; active = hit-call score of the fitted dose curve at least 0.9, where 1 is the maximum)
human CYP1A1, CYP1A1 (gene 1543), sequence (P04798 whole entry, looked up): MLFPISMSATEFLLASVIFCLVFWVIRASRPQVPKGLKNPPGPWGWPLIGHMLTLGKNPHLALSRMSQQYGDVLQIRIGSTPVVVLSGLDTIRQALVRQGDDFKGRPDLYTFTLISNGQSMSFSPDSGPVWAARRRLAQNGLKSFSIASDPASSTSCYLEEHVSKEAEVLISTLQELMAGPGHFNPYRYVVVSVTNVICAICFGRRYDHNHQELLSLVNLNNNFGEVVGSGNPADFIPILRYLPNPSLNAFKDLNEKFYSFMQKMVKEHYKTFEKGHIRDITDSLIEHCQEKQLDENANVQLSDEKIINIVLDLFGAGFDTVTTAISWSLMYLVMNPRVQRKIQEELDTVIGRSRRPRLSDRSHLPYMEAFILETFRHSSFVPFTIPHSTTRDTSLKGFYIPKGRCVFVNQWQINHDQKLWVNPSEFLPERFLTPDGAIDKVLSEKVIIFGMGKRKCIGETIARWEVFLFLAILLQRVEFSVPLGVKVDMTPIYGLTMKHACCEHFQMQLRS
Summary of the method: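 Cell-free fluorescence assay of recombinant human CYP1A1 activity with a specific substrate, read 1 h after dosing. Compounds were screened in duplicate at 10 uM, then hits tested in concentration-response up to 20 uM; acetonitrile served as baseline.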

[9] = molecular target: human CYP2B6, CYP2B6 (gene 1555) (UniProt P20813); experiment: NVS_ADME_hCYP2B6: NovaScreen (NVS) CYP450-related Enzyme Activity (ADME) Assay for human CYP2B6 (AID 2283101; active = hit-call score of the fitted dose curve at least 0.9, where 1 is the maximum)
human CYP2B6, CYP2B6 (gene 1555), sequence (P20813 whole entry, looked up): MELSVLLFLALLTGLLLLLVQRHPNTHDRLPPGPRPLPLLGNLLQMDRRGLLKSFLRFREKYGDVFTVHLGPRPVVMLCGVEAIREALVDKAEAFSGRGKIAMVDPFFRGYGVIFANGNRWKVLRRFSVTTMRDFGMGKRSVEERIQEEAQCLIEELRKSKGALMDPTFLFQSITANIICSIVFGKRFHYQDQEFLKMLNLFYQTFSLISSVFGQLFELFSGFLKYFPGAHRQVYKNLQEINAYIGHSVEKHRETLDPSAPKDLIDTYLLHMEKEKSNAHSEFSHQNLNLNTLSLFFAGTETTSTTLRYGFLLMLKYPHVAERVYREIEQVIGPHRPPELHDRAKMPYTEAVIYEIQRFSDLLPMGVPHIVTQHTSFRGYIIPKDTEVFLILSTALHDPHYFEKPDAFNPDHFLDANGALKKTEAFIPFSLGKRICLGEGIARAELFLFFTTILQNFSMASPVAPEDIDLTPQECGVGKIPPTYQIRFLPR
Summary of the method: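 Fluorescence-based enzyme activity of recombinant human CYP2B6, measured 1 h post-dose against acetonitrile vehicle baseline. Screened at a single concentration of 10 uM in duplicate before concentration-response follow-up.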

[10] = molecular target: human CYP2C9, CYP2C9 (gene 1559) (UniProt P11712); experiment: NVS_ADME_hCYP2C9: NovaScreen (NVS) CYP450-related Enzyme Activity (ADME) Assay for human CYP2C9 (AID 2283108; active = hit-call score of the fitted dose curve at least 0.9, where 1 is the maximum)
human CYP2C9, CYP2C9 (gene 1559), sequence (P11712 whole entry, looked up): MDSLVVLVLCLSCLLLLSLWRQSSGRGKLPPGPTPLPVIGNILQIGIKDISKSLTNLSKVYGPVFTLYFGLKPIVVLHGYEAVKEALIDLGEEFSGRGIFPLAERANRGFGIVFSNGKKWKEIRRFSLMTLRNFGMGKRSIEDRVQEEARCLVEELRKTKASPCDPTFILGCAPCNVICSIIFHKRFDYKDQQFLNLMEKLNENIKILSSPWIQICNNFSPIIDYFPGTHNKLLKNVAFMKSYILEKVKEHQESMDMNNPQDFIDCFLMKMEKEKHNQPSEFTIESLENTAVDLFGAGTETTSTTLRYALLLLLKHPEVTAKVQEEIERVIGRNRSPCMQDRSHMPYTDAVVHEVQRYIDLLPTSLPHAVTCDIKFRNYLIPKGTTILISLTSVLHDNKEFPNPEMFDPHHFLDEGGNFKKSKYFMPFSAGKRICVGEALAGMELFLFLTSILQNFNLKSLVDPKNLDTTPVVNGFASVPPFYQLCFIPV
Summary of the method: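 Recombinant human CYP2C9 expressed in SF9 cells, fluorogenic substrate, fluorescence read 0.75 h after dosing. Chemicals first run in duplicate at 10 uM, with actives followed in concentration series; loss of signal versus acetonitrile baseline.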

[11] = molecular target: Cytochrome P450 3A4 (Homo sapiens) (UniProt P08684); experiment: NVS_ADME_hCYP3A4: NovaScreen (NVS) CYP450-related Enzyme Activity (ADME) Assay for human CYP3A4 (AID 2283110; active = hit-call score of the fitted dose curve at least 0.9, where 1 is the maximum)
Cytochrome P450 3A4 (Homo sapiens), sequence (P08684 whole entry, looked up): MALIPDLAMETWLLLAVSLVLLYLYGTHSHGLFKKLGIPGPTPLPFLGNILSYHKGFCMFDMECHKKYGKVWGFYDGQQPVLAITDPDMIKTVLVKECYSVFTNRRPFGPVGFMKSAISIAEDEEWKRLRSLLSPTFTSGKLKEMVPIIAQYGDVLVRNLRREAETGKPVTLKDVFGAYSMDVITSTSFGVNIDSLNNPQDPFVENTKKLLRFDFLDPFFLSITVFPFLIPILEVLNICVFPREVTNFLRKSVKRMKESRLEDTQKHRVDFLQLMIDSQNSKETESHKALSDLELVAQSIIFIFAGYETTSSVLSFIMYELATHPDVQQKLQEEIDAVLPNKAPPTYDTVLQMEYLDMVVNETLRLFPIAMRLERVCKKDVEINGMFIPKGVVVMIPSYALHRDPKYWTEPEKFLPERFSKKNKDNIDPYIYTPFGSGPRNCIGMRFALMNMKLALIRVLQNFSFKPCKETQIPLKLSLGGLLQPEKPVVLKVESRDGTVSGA
Summary of the method: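 Recombinant CYP3A4 from insect cells, fluorescence enzyme read-out, 0.33 h after chemical addition. Acetonitrile = negative control/baseline. Primary HTS: 10 uM in duplicate; actives re-tested in concentration series.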

[12] = molecular target: Cytochrome P450 2C19 (Homo sapiens) (UniProt P33261); experiment: NVS_ADME_hCYP2C19: NovaScreen (NVS) CYP450-related Enzyme Activity (ADME) Assay for human CYP2C19 (AID 2283113; active = hit-call score of the fitted dose curve at least 0.9, where 1 is the maximum;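 as to AC50: potency for inhibition seen as loss of fluorescent signal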)
Summary of the method: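 Cell-free assay of recombinant human CYP2C19 expressed in insect cells, with a fluorogenic substrate; fluorescence intensity read 1 hour after dosing. Loss of signal relative to acetonitrile negative control indicates inhibition. Primary screen at 10 uM in duplicate, then concentration series.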

[13] = molecular target: human CYP1A2, CYP1A2 (gene 1544) (UniProt P05177); experiment: NVS_ADME_hCYP1A2: NovaScreen (NVS) CYP450-related Enzyme Activity (ADME) Assay for human CYP1A2 (AID 2283102; active = hit-call score of the fitted dose curve at least 0.9, where 1 is the maximum;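 also: potency for inhibition since loss of fluorescence marks reduced CYP1A2 activity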)
human CYP1A2, CYP1A2 (gene 1544), sequence (P05177 whole entry, looked up): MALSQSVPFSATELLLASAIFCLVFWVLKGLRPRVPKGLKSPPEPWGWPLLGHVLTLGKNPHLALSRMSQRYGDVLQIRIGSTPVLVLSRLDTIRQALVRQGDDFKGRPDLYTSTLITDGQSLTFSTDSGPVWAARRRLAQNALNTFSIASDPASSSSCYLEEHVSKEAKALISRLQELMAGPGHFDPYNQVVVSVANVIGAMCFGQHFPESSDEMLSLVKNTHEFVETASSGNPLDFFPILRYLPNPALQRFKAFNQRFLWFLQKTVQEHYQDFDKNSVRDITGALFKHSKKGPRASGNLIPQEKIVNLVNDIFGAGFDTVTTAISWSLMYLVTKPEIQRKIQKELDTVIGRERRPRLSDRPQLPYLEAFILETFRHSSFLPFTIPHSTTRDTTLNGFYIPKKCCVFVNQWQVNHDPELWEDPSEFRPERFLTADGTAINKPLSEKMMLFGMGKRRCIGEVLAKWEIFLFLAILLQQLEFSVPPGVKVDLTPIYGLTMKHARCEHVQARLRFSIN
Summary of the method: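 Cell-free recombinant human CYP1A2 expressed in insect cells, with fluorogenic substrate; fluorescence intensity read 0.5 h after dosing. Loss of signal relative to acetonitrile baseline scored. Primary screen in duplicate at 10 uM; actives retested in concentration series.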

[14] = molecular target: human CYP2D6, CYP2D6 (gene 1565) (UniProt P10635); experiment: NVS_ADME_hCYP2D6: NovaScreen (NVS) CYP450-related Enzyme Activity (ADME) Assay for human CYP2D6 (AID 2283107; active = hit-call score of the fitted dose curve at least 0.9, where 1 is the maximum)
human CYP2D6, CYP2D6 (gene 1565), sequence (P10635 whole entry, looked up): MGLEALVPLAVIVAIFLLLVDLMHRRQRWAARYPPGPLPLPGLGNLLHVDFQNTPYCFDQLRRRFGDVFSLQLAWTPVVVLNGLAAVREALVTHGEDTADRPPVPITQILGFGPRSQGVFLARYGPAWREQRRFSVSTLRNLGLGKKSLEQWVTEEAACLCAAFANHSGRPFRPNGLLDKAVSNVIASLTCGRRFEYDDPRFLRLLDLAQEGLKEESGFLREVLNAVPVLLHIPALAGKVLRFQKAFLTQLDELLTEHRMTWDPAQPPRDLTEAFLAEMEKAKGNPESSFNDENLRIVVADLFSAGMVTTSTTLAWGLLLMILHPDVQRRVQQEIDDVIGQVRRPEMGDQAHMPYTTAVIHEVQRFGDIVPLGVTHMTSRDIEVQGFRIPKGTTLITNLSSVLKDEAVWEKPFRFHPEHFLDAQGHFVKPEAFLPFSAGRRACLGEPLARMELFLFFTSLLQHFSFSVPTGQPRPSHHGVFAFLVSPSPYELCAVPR
Summary of the method: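 Cell-free assay using recombinant enzyme expressed in insect cells, with fluorescence-intensity readout of enzyme activity 1 hour after chemical dosing. Loss of signal versus acetonitrile negative control indicates inhibition. Primary screen ran in duplicate at 10 uM; actives were retested in concentration series.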

[15] = molecular target: human CYP2A6, CYP2A6 (gene 1548) (UniProt P11509); experiment: NVS_ADME_hCYP2A6: NovaScreen (NVS) CYP450-related Enzyme Activity (ADME) Assay for human CYP2A6 (AID 2283099; active = hit-call score of the fitted dose curve at least 0.9, where 1 is the maximum)
Summary of the method: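 Cell-free fluorescence readout of recombinant human CYP2A6 expressed in insect cells, read 0.5 h after dosing; loss of signal versus acetonitrile negative control. Primary screen in duplicate at 10 uM; actives re-run in concentration-response up to 20 uM.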

[16] = molecular target: human CYP2J2, CYP2J2 (gene 1573) (UniProt P51589); experiment: NVS_ADME_hCYP2J2: NovaScreen (NVS) CYP450-related Enzyme Activity (ADME) Assay for human CYP2J2 (AID 2283106; active = hit-call score of the fitted dose curve at least 0.9, where 1 is the maximum)
Summary of the method: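 Chemicals were first tested at 10 uM in duplicate, and hits meeting criteria such as 30% inhibition were run in singleton concentration series with a 20 uM top concentration. Enzyme activity of recombinant CYP2J2 was measured by fluorescence after 1 h, relative to acetonitrile.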

[17] = molecular target: human CYP4F12, CYP4F12 (gene 66002) (UniProt Q9HCS2); experiment: NVS_ADME_hCYP4F12: NovaScreen (NVS) CYP450-related Enzyme Activity (ADME) Assay for human CYP4F12 (AID 2283111; active = hit-call score of the fitted dose curve at least 0.9, where 1 is the maximum)
human CYP4F12, CYP4F12 (gene 66002), sequence (Q9HCS2 whole entry, looked up): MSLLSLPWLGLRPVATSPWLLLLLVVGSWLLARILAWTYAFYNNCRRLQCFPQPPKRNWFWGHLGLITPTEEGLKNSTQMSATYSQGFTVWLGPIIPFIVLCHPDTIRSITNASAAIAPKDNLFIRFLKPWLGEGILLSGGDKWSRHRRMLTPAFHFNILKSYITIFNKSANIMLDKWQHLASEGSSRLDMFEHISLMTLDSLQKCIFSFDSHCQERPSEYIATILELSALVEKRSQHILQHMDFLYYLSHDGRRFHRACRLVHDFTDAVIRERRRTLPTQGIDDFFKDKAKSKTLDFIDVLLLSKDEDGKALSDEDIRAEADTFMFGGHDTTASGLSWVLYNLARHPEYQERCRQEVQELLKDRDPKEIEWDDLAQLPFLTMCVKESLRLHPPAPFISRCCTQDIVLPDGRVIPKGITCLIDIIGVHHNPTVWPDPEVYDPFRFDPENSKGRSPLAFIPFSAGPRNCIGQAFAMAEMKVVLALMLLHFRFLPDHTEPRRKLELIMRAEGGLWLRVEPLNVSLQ
Summary of the method: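 Recombinant enzyme with a fluorescent substrate, signal read at 0.5 h post-dose; activity loss analysed relative to acetonitrile. Compounds first run in duplicate at 10 uM, with follow-up concentration-response testing of actives.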

[18] = molecular target: rat CYP1A2, Cyp1a2 (gene 24297) (UniProt P04799); experiment: NVS_ADME_rCYP1A2: NovaScreen (NVS) CYP450-related Enzyme Activity (ADME) Assay for rat CYP1A2 (AID 2283115; active = hit-call score of the fitted dose curve at least 0.9, where 1 is the maximum)
rat CYP1A2, Cyp1a2 (gene 24297), sequence (P04799 whole entry, looked up): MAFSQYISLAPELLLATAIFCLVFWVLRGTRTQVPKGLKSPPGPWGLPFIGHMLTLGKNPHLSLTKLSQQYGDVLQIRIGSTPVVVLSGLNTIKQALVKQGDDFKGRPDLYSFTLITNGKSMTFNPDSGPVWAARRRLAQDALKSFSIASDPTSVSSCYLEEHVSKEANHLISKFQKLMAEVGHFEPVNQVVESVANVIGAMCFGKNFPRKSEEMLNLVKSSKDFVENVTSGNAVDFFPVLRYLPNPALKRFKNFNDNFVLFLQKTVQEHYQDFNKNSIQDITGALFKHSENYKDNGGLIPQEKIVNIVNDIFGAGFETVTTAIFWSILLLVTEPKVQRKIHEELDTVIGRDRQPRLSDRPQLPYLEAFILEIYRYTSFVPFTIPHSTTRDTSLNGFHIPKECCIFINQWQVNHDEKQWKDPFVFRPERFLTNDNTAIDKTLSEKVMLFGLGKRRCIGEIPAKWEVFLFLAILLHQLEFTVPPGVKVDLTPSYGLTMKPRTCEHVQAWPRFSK
Summary of the method: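 Primary testing ran in duplicate at 10 uM, with actives re-tested across concentration series. Fluorescence intensity from substrate turnover by recombinant protein, measured 1 hour post-dosing, with signal loss scored against acetonitrile vehicle.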

[19] = molecular target: human CYP19A1, CYP19A1 (gene 1588) (UniProt P11511); experiment: NVS_ADME_hCYP19A1: NovaScreen (NVS) CYP450-related Enzyme Activity (ADME) Assay for human CYP19A1 (AID 2283098; active = hit-call score of the fitted dose curve at least 0.9, where 1 is the maximum;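 also: potency for inhibitors seen as loss of fluorescent enzyme signal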)
Summary of the method: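 Fluorescence intensity read-out; activity taken as signal loss relative to acetonitrile vehicle. Extracted enzyme, specific substrate, no cells, 0.5 h exposure. Duplicate single-point screen at 10 uM, then concentration–response follow-up for actives.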

Measured: AC50

E-selectin (Homo sapiens), sequence (P16581 whole entry, looked up): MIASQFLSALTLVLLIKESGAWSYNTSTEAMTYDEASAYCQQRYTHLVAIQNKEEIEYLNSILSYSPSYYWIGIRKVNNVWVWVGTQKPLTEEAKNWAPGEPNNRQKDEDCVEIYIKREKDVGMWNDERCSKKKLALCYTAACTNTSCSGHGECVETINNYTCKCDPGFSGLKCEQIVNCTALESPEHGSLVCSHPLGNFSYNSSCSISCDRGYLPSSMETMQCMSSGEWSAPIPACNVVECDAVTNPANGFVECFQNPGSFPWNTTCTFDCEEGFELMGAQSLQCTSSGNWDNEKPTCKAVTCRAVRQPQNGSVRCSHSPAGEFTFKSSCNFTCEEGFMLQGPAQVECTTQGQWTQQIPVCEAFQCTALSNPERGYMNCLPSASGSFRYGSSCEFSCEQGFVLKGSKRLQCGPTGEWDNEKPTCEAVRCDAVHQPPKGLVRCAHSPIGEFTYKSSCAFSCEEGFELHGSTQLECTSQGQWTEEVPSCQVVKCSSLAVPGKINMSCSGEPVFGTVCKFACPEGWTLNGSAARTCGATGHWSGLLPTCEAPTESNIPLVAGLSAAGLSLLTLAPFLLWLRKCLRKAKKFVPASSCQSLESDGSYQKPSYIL

CSC(C)(C)C=NO
not listed: [13] | [14] | [15] | [16] | [17] | [18] | [19]
inactive: all other assays above

CCCCOCCOP(=O)(OCCOCCCC)OCCOCCCC
inactive: [1] | [2] | [3] | [4] | [5] | [6] | [7] | [12]

c1ccc2c(c1)Nc1ccccc1S2
active: [4] 2.19 µM | [6] 20 µM | [13] 1.45 µM | [10] 6.5 µM | [12] 6.45 µM
inactive: [1] | [2] | [3] | [5] | [7]

CCOP(=S)(Oc1ccc([N+](=O)[O-])cc1)c1ccccc1 (stereo not given)
active: [6] 22.6 µM | [9] 4.41 µM | [13] 5.08 µM | [10] 5.15 µM | [11] 3.84 µM | [12] 0.198 µM
inactive: [1] | [2] | [3] | [4] | [5] | [7]

OCC1CO1 (stereo not given)
inactive: [1] | [3] | [4] | [5] | [6] | [7]

Cc1ccc2c(c1N)C(=O)c1ccccc1C2=O
inactive: [1] | [2] | [3] | [4] | [5] | [6] | [7] | [11]
active: [14] 5 µM | [10] 0.0118 µM | [12] 3.02 µM

Nc1ccc2ccccc2c1
inactive: [1] | [3] | [4] | [5] | [6] | [7] | [15]
active: [2] 4.16 µM | [9] 1.45 µM | [13] 7.68 µM | [12] 2.58 µM

CC(C)Nc1ccc(Nc2ccccc2)cc1
inactive: [14]
active: [1] 6.2 µM | [2] 5.98 µM | [3] 9.5 µM | [4] 0.016 µM | [5] 5.34 µM | [6] 0.0375 µM | [7] 14.1 µM | [10] 2.66 µM | [12] 3.42 µM

CCCCN(CCCC)SN(C)C(=O)Oc1cccc2c1OC(C)(C)C2
inactive: [8] | [12]
active: [1] 37 µM | [2] 32.6 µM | [3] 32.1 µM | [4] 25 µM | [5] 33 µM | [6] 9.37 µM | [7] 24 µM | [10] 16.8 µM

CC1(C)CN=C(NN=C(/C=C/c2ccc(C(F)(F)F)cc2)/C=C/c2ccc(C(F)(F)F)cc2)NC1
inactive: [8] | [11]
active: [13] 12.9 µM | [16] 5.19 µM

Cc1ccc(O)cc1C
inactive: [1] | [2] | [3] | [5] | [6] | [7]

O=S1(=O)OCC2C(CO1)C1(Cl)C(Cl)=C(Cl)C2(Cl)C1(Cl)Cl (stereo not given)
inactive: [1] | [2] | [3] | [4] | [5] | [6] | [7]
active: [12] 2.43 µM

O=P(Oc1ccccc1)(Oc1ccccc1)Oc1ccccc1
inactive: [4]
active: [1] 29 µM | [2] 33.7 µM | [3] 31.3 µM | [5] 30.2 µM | [6] 32.2 µM | [7] 29.3 µM | [13] 5.67 µM | [12] 0.872 µM

O=[N+]([O-])c1ccccc1
inactive: [1] | [2] | [3] | [4] | [5] | [6] | [7] | [17]

O=P(OCC(Br)CBr)(OCC(Br)CBr)OCC(Br)CBr (stereo not given)
inactive: [1] | [2] | [3] | [4] | [5] | [6] | [7] | [18]
active: [12] 4.35 µM

O=S(=O)(c1ccc(O)cc1)c1ccc(O)cc1
active: [19] 8.81 µM

CCOP(=S)(OCC)SCSCC
inactive: [1] | [2] | [3] | [4] | [5] | [6] | [7]
active: [8] 4.19 µM | [12] 9.32 µM

O=P1(N(CCCl)CCCl)NCCCO1 (stereo not given)
inactive: [1] | [2] | [3] | [4] | [5] | [6] | [7] | [17]

c1ccc2c(c1)sc1ccccc12
inactive: [1] | [2] | [3] | [4] | [5] | [6] | [7] | [18]

— PubChem BioAssay (EPA / NIEHS)
